From PubChem BioAssay AID651784 (National Center for Advancing Translational Sciences (NCATS), 2012) come the findings set out here.

Records with an inconclusive call do not appear. Active and inactive are the calls of the source. Calls follow the shape of the dose curve; as a rule, active = well fitted inhibition curve with a large enough effect; inconclusive = small, poorly fitted or top-dose-only effect; inactive = no such curve, though single readings can be large or run the other way.
Potency is read from the fitted curve at half-maximal effect.

A short description of this test: Acumen qHTS Assay for Inhibitors of the mTORC1 Signaling Pathway in MEF (Tsc2-/-, p53-/-) Cells: Hit Validation. Also: nearly all actives have a fitted effect of over 65% in size. As to conditions: Acumen imaging; activity change, negative = inhibition: at 37.3 µM (top of the series). The text has this:
The mammalian target of rapamycin (mTOR) is an intracellular serine/threonine kinase Aberrant regulation of mTOR signaling plays a causative role in a number of human diseases, including cancer, benign tumors such as lymphangioleiomyomatosis (LAM) and Tuberous Sclerosis Complex (TSC), and metabolic diseases such as diabetes and obesity. This project aims to identify inhibitors of ribosomal protein S6 (rpS6) phosphorylation. The phosphorylation of rpS6 is a key event downstream of mTOR activation. The assay uses a phospho-specific antibody of phospho-rpS6 to detect inhibitors of mTOR activation. Mutations in the Tsc1 and Tsc2 genes are the underlying genetic lesions responsible for TSC, causing constitutive activation of the mTORC1 pathway and leading to profound effects on cell metabolism. Aberrant metabolism in cancer has recently received significant attention as a target to develop therapeutic agents in the treatment of cancer.1 As Tsc2-/- cells have lost the ability to respond to energy and growth factor deprivation, these cells are unable to properly down regulate cellular biosynthetic processes in response to metabolic stress, and are thus extremely sensitive to glucose deprivation-induced death.2 A central goal of this project is to explore the unique cell survival and metabolic properties of cells with Tsc1 or Tsc2 by screening for compounds that selectively target the Tsc2-/- MEFs by screening both Tsc2-/- and WT MEF cell lines. We hope to better understand these aspects of TSC physiology in order to exploit them for therapeutic benefit.
NIH Molecular Libraries Probe Production Centers Network [MLPCN]
NIH Chemical Genomics Center [NCGC]
Assay Submitter (PI): Blenis, John; Harvard University
For quantitative high throughput analysis of mTORC1 signaling, we developed a cell-based assay for immuno-fluorescence based detection of rpS6 phosphorylation on the Acumen Explorer that will be used a platform for the primary small molecule screen. Mouse embryonic fibroblasts (MEFs) are cultured in 1536-well plates using DMEM + 10% FBS. Twenty-four hrs after plating, test compounds (solubilized in DMSO) are delivered and incubated with the cells for 24 hrs at 37 degree Celsius. Following the incubation, media with compound is aspirated and the cells are fixed in 4% paraformaldehyde (PFA) containing PBS + 0.2% TX-100. Next, PFA is aspirated, cells are washed two times with PBS plus 0.2% TX-100 and the cells are blocked for 1 hr at room temperature (blocking buffer: LiCOR Blocking Buffer plus 0.2% TX-100). This is followed by aspiration and staining with Alexa-488 conjugated-phospho-rpS6 Ser235/236 antibody for 2 hours at room temperature (Cell Signaling Technology # 4803, 1:50 dilution in blocking buffer). Cells are washed two times with PBS plus 0.2% TX-100, and stained with 10 uM propidium iodide (PI) for 20-25 minutes for cell number measurement (1:500 dilution of Hoescht staining is also added for IN Cell imaging). The plates are scanned on the Acumen Explorer laser scanning instrument (TTP Labtech) using the 488nm laser for simultaneous excitation of the Alexa-488 and PI. […] Fluorescence emission from the PI stain is selected using a 575-640 nm band pass filter. The normalized phospho-S6 staining is calculated as the ratio of the integrated Alexa 488 intensity divided by the integrated PI intensity for the single concentration rapamycin control (7.5 nM) and DMSO columns. […] Inhibition of the pathway is defined based on the normalized phospho-S6 intensity in rapamycin treated cells. Active cells are defined as those with a normalized phospho-S6 staining above this threshold, and each treatment is reported as the % positive cells in the well, where thresholds are defined by selecting wells with the highest and lowest signal and differentiating between the % non-active and % active populations. In addition to the pathway specific phospho-S6 endpoint, the number of PI stained cells from the Acumen is recorded as a measure of cell viability. […]
A general note: In qHTS, concentration-response curves come from the screen itself.
On to `COc1ccc(Nc2cc(C)nc(-n3nc(C)cc3C)n2)cc1Cl`, for which the Potency was 0.147 µM (active).
Turning to `O=C(NCCN1CCN(c2cccc(Cl)c2)CC1)Nc1ccccc1C(F)(F)F`, the activity change, negative = inhibition was -3.27%.
On to `COc1ccc2cc(CNc3ccccc3)c(=O)n(CC(=O)Nc3ccc(C)cc3C)c2c1`, for which the activity change, negative = inhibition is -44%.
For `Cc1nc2nncn2c(NCc2ccc(F)cc2)c1C`, the activity change, negative = inhibition is -42.2%.
Same read-out and setting: the result for `Cc1cccc(C(=O)Nc2c(C(=O)NCc3ccc(Cl)cc3)sc3nc(C)cc(C)c23)c1` reads -92.4%; that for `CCOc1cc(CNc2ccc(O)cc2)ccc1OCc1ccc(Cl)cc1`, -17.1%.
As to `CC(C)CS(=O)(=O)c1oc(-c2ccc(F)cc2)nc1S(=O)(=O)c1ccccc1`, the activity change, negative = inhibition was -152%.
Consider `CCOc1ccccc1NC(=O)CSc1cc(=O)n(CC)c2ccccc12`, for which the activity change, negative = inhibition came to 1.04%.
For the molecule `Nc1nnc(SCC(=O)Nc2cccc(F)c2)s1`, the activity change, negative = inhibition was 16.3%.
Still for that read-out and setting: the result for `CCc1ccc(NC(=O)C2CCCN(S(=O)(=O)c3cccc4cccnc34)C2)cc1` (stereo not given) reads -7.11%.
Consider `CCN(CC)CCNC(=O)c1cc(-c2ccc(Br)s2)nc2ccccc12`, for which the Potency was 11.7 µM (active).
With `COc1ccc(CNC(=O)c2cc(-c3ccc(OC)c(OC)c3)nc3n[nH]c(-c4ccc(C)cc4)c23)cc1`, the activity change, negative = inhibition is -124%.
In the case of `Cc1c(C(=O)OC2CCC(C)CC2)[nH]c2c1C(=O)CC(c1ccc(F)cc1)C2` (stereo not given), the Potency was 1.04 µM (active).
With `Cc1cccc(Nc2nnc(-c3ccc(C)c(S(=O)(=O)N4CCN(C)CC4)c3)c3ccccc23)c1`, the activity change, negative = inhibition was -6.53%.
As to `O=C(NCC1CCN(Cc2cccc(Cl)c2)CC1)Nc1ccc(F)c(Cl)c1`, the Potency is 9.27 µM (active).
For the molecule `O=C(COc1ccc(F)cc1)Nc1ccc(Cl)c(-c2nc3ccccc3[nH]2)c1`, the activity change, negative = inhibition is -4.39%.
With `COCCCNC(=O)c1ccc(CSc2nc3cccnc3n2Cc2ccc(OC)cc2)cc1`, the activity change, negative = inhibition was 2.82%.
The same measure, in the same setting: the result for `Cc1ccccc1CN1C(=O)C(O)(CC(=O)c2cccc(Br)c2)c2ccccc21` (stereo not given) reads -20%; that for `CC1CCCN(CCCNC(=O)c2cc3c(Cl)nc4ccccc4c3s2)C1` (stereo not given), -16.9%.
Regarding `CC(=O)Nc1cccc(NC(=O)C(=O)NCCc2sc(-c3ccccc3)nc2C)c1`, the Potency is 0.329 µM (active).
As for `Cc1nn(C(C)C(=O)NC2CCC(C)CC2)c(=O)c2c1sc1ccccc12` (stereo not given), the activity change, negative = inhibition was -5.69%.
For `CC(C(=O)NCc1cccc(Br)c1)n1ncn2cccc2c1=O` (stereo not given), the activity change, negative = inhibition came out at 1.66%.
Still for that read-out and setting: then `COc1cc2ncnc(Nc3ccc(F)c(Cl)c3)c2cc1OCCCN1CCOCC1`, with -7.44%; and `CCN(CC)CCNC(=O)c1ccc(Cn2c(=O)c3cccn3c3cccnc32)cc1`, with -24.3%.
Regarding `O=C(c1ccc(CS(=O)c2ccccc2Cl)o1)N1CCN(c2cccc(Cl)c2)CC1` (stereo not given), the Potency is 0.521 µM (active).
Regarding `COc1ccc2nc(NC(=O)c3nc(S(=O)(=O)Cc4ccccc4F)ncc3Cl)sc2c1`, the activity change, negative = inhibition is -106%.
Still for that read-out and setting: the result for `CC1=C(C(=O)OC2CCCC2)C(c2ccccc2Cl)CC(=O)N1` (stereo not given) reads -10.6%; that for `CCc1ccc(CN(Cc2ccco2)C(=O)c2cc(-c3ccc(C)c(F)c3)on2)cc1`, -10.4%.
Consider `Cc1cccc(OCC(=O)Nc2ccc(-c3nc4cc(C)ccc4o3)c(O)c2)c1`, for which the Potency was 6.56 µM (active).
In the case of `CC(C)(C)C1CCc2c(sc(NC(=O)C3c4ccccc4Oc4ccccc43)c2C(N)=O)C1` (stereo not given), the activity change, negative = inhibition is -15.3%.
Consider `CCCCN(C)CCNC(=O)C1CCN(c2nc3ccc(CC)cc3s2)CC1`, for which the activity change, negative = inhibition is -90.7%.
Regarding `COc1ccc(C2CC(=O)c3c([nH]c(C(=O)OC4CCCCCC4)c3C)C2)cc1OC` (stereo not given), the activity change, negative = inhibition was 8.05%.
`CCOCc1cc(CN2CCN(c3ccccc3OC)CC2)c(O)c2ncccc12`: the Potency was 5.21 µM (active).
In the case of `Cc1cccc(NC(=O)c2nc(S(C)(=O)=O)ncc2Cl)c1`, the Potency is 2.07 µM (active).
For `CS(=O)(=O)CCNCc1ccc(-c2ccc3ncnc(Nc4ccc(OCc5cccc(F)c5)c(Cl)c4)c3c2)o1`, the activity change, negative = inhibition is 5.21%.
Turning to `CCCC(=O)OC1=CN(Cc2ccccc2)S(=O)(=O)c2ccccc21`, the activity change, negative = inhibition is -27.1%.
With `COc1ccc(-c2cc(C(F)(F)F)nc(S(=O)(=O)CCCC(=O)Nc3ccccc3C(F)(F)F)n2)cc1OC`, the Potency was 13.1 µM (active).
Still for that read-out and setting: the result for `FC(F)(F)c1cccc(Nc2nc3nonc3nc2Nc2ccc(Cl)cc2)c1` reads 1.65 µM (active).
`CC(C)(C)OC(=O)N1CCC(c2c(C(=O)NCCN3CCC(Cc4ccccc4)CC3)cnn2-c2cccc(Cl)c2)CC1`: the activity change, negative = inhibition was -98.8%.
On the same count and under the same terms, then `CC(C)CCNC(=O)Nc1ccc2c(c1)N(C)C(=O)c1ccccc1S2`, with -8.55%.
